Results as given in PubChem BioAssay (Tox21).
Records with an inconclusive call do not appear. Activity calls are given as the source filed them. Unless noted, calls follow the shape of the full dose curve.

Tests used:
[1] = Nuclear factor erythroid 2-related factor 2/antioxidant responsive element (Nrf2/ARE) small molecule agonists: qHTS cell viability counter screen in human keratinocytes (AID 1919968; active = well fitted curve in the direction sought with a large enough effect in the repeat runs; an effect the other way counts as inactive or inconclusive; also: nearly all actives have a fitted effect of over 55% in size)
In short: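 In human HaCaT keratinocytes stably expressing an ARE-driven luciferase, compound exposure lasted 23 h at 37 C under 5% CO2. Viable cells are quantified with a protease-based fluorogenic reagent (CellTiter-Fluor) read 1 h after addition.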

[2] = Nuclear factor erythroid 2-related factor 2/antioxidant responsive element (Nrf2/ARE) small molecule agonists: luciferase reporter gene qHTS assay in human keratinocytes (AID 1919969); also: nearly all actives have a fitted effect of over 35% in size
[3] = target: Gonadotropin-releasing hormone receptor (Homo sapiens) (UniProt P30968); test: Human gonadotropin-releasing hormone receptor (GnRHR) small molecule agonists, calcium flux assay in GnRHR-HEK293 cells (AID 1920063); also: nearly all actives have a fitted effect of over 35% in size
In short: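 Intracellular calcium rise is the read-out: engineered human GnRHR HEK293 cells, dye-loaded, are exposed to DMSO-dissolved compounds and fluorescence at Ex/Em 480/540 is tracked for 3 min.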

[4] = target: KiSS-1 receptor (Homo sapiens) (UniProt Q969F8); test: Human kisspeptin (KISS1R) small molecule agonists, calcium flux assay in KISS1R-HEK293 cells (AID 1920064; active = well fitted curve in the direction sought with a large enough effect in the repeat runs; an effect the other way counts as inactive or inconclusive)
In short: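 Concentration-response testing used 15 concentrations in triplicate on human KISS1R-expressing HEK293 cells. Calcium-dependent fluorescence (Ex/Em 480/540) was followed kinetically for 3 min after compound transfer.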

[5] = G protein-coupled receptor (GPCR) small molecule agonists, calcium flux assay: HEK293 wild type cell line counter screen (AID 1920065)
In short: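 Fluorescence intensity signals activation. After overnight (18 h) culture and a 1 h calcium dye load at 37 C, compounds are added by pin tool and the plate read at 480/540 nm for 3 min in 1 s steps.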

[6] = p53 small molecule agonists, cell-based qHTS assay with human liver microsomes (AID 1963577);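 also: p53 response element beta-lactamase reporter cells with liver microsomes plus NADPH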
In short: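 Metabolically competent format: test substances, human liver microsomes and NADPH (both 0.5 mg/mL final) incubated with p53RE-bla cells 16 h at 37 C. Beta-lactamase reporter signal then quantified by fluorescence.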

[7] = p53 small molecule agonists, cell-based qHTS assay with rat liver microsomes (AID 1963578)
In short: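 Each plate received p53RE-bla cells, then compound, then rat liver microsomes and NADPH (both 0.5 mg/mL final). Plates were held 16 h at 37 C, and beta-lactamase activity was detected with LiveBLAzer over 2 h.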

[8] = p53 small molecule agonists, cell-based qHTS assay with human liver microsomes: qHTS cell viability counter screen (AID 1963579); also: nearly all actives have a fitted effect of over 45% in size
In short: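 Tox21 library compounds, delivered from DMSO stocks, were tested on p53RE-bla cells together with 0.5 mg/mL human liver microsomes and 0.5 mg/mL NADPH (final) over 16 h at 37 C; CellTiter-Glo luminescence served as the cytotoxicity measure.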

[9] = p53 small molecule agonists, cell-based qHTS assay with rat liver microsomes: qHTS cell viability counter screen (AID 1963580); also: nearly all actives have a fitted effect of over 45% in size
In short: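 Cytotoxicity counter screen: intracellular ATP read by CellTiter-Glo luminescence in the p53 reporter wells. HCT-116 p53RE-bla cells were treated for 16 h at 37 C alongside rat liver microsomes and NADPH, each 0.5 mg/mL final.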

[10] = p53 small molecule agonists, cell-based qHTS assay: qHTS cell viability counter screen (AID 1963581); also: nearly all actives have a fitted effect of over 45% in size
In short: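 Luminescence from CellTiter-Glo, reflecting ATP content, serves as the cytotoxicity measure; it is taken after the 2 h reporter substrate step in HCT-116 p53RE-bla cells dosed for 16 h at 37 C.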

[11] = p53 small molecule agonists, cell-based qHTS assay (AID 1963582; active = well fitted activation curve with a large enough effect in the signal ratio in the repeat runs, not every such curve was filed as active; the % refers to the signal ratio)
In short: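 After plating, p53RE-bla cells sat 5 h in the incubator; compounds or DMSO vehicle were pinned in; a 16 h incubation at 37 C followed; FRET substrate was added and, 2 h later at RT, fluorescence was measured.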

[12] = target: 5-hydroxytryptamine receptor 2A (Homo sapiens) (UniProt P28223); test: 5-hydroxytryptamine receptor 2A (HTR2A) small molecule antagonists, cell-based qHTS assay (AID 1963586); also: nearly all actives have a fitted effect of over 45% in size
In short: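 CHO cells stably expressing human HTR2A were plated for 18 h at 37 C, then loaded with calcium dye for 1 h. Compounds were preincubated 5 min at room temperature before DOI (4 nM solution) was added. Kinetic fluorescence was read for 3 min.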

[13] = target: 5-hydroxytryptamine receptor 2A (Homo sapiens) (UniProt P28223); test: 5-hydroxytryptamine receptor 2A (HTR2A) small molecule agonists, cell-based qHTS assay (AID 1963587); also: nearly all actives have a fitted effect of over 30% in size
In short: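 Kinetic calcium-flux fluorescence (2 min, 1 sec intervals) after compound addition in agonist mode. HTR2A-CHO cells were cultured 18 h, then dye-loaded 1 h at 37 C.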

[14] = target: Muscarinic acetylcholine receptor M1 (Homo sapiens) (UniProt P11229); test: Cholinergic receptor muscarinic 1 (CHRM1) small molecule antagonists, cell-based qHTS assay (AID 1963588); also: nearly all actives have a fitted effect of over 40% in size
In short: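 Compounds were tested at 15 concentrations in three independent runs. Dye-loaded CHRM1-CHO cells were exposed 5 min at room temperature before stimulation by acetylcholine added at 50nM. Intracellular calcium was read kinetically on FDSS for 3 min.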

[15] = cAMP Responsive Elements (CRE) small molecule agonists, cell-based qHTS assay (AID 1963590)
In short: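 Compound exposure lasted 3 h at 37 C/5% CO2 in CRE-bla HEK 293T cells grown in assay medium with 10% dialyzed FBS and 25 mM HEPES. Reporter signal came from LiveBLAzer B/G FRET substrate, 2 h, room temperature.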

[16] = cAMP Responsive Elements (CRE) small molecule antagonists, cell-based qHTS assay (AID 1963591; active = well fitted inhibition curve with a large enough effect in the signal ratio in the repeat runs, not every such curve was filed as active; the % refers to the signal ratio)
In short: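 Stimulation used NKH477 at a final 0.25 uM for 3 h in compound-treated CRE-bla HEK293T cells, seeded 18 h beforehand. Reporter activity was measured with LiveBLAzer B/G FRET substrate after 2 h at room temperature.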

[17] = target: Beta-2 adrenergic receptor (Homo sapiens) (UniProt P07550); test: Adrenergic beta2 receptor (ADRB2) small molecule antagonists, cell-based qHTS assay (AID 1963592); also: series mostly up to about 92 µM; nearly all actives have a fitted effect of over 50% in size
In short: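 Assay format: CHO-ADRB2 cells, 18-20hr seeding at 37C/5% CO2, then compound plus 1nM isoproterenol agonist mix for 0.5hr RT. Homogeneous time-resolved fluorescence cAMP detection after 1hr, expressed as 665/615 nm ratio.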

[18] = target: D(2) dopamine receptor (Homo sapiens) (UniProt P14416); test: Dopamine D2 receptor (DRD2) small molecule agonists, cell-based qHTS assay (AID 1963594); also: nearly all actives have a fitted effect of over 35% in size
In short: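 cAMP accumulation in DRD2-HEK293 cells measured by HTRF after 1 h detection; compounds added 10 min before NKH477 (200nM […]) forskolin-analogue stimulation, 30 min at room temperature, with Ro20-1724 present at 0.1 mM final.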

[19] = target: D(2) dopamine receptor (Homo sapiens) (UniProt P14416); test: Dopamine D2 receptor (DRD2) small molecule antagonists, cell-based qHTS assay (AID 1963595; active = well fitted inhibition curve with a large enough effect in the signal ratio in the repeat runs, with a control signal flat; the % refers to the signal ratio)
In short: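 Cells were plated and grown for 24 h at 37 °C. Ro20-1724 (0.1 mM final) went in first, then compound for 10 min. NKH477 (200 nM) with quinpirole (12 nM) followed for 30 min at RT, then HTRF detection reagents for 1 h.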

[20] = target: Muscarinic acetylcholine receptor M1 (Homo sapiens) (UniProt P11229); test: Cholinergic receptor muscarinic 1 (CHRM1) small molecule agonists, cell-based qHTS assay (AID 1963589); also: nearly all actives have a fitted effect of over 35% in size
In short: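 Fluorescent calcium dye reports M1 activation in stably transfected CHO cells. Compounds, 15 concentrations, added after 1 h dye loading at 37 C; kinetic reading at 1 sec intervals.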
% is scaled to controls: 0 for no effect and ±100 for the full control effect.

Sequence of Muscarinic acetylcholine receptor M1 (Homo sapiens) (P11229 whole entry, looked up): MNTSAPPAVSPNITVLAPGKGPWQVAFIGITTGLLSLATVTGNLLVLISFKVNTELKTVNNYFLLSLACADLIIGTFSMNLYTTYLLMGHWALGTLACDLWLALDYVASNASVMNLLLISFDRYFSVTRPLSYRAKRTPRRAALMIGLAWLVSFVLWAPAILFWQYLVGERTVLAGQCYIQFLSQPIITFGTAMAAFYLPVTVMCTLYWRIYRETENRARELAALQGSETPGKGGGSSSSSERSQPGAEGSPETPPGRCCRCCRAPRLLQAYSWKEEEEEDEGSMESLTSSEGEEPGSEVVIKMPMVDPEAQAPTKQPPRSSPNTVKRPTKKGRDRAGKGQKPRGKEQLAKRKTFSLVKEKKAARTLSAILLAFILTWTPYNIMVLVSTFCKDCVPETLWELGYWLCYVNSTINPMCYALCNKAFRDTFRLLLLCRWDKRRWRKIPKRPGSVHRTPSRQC
Sequence of D(2) dopamine receptor (Homo sapiens) (P14416 whole entry, looked up): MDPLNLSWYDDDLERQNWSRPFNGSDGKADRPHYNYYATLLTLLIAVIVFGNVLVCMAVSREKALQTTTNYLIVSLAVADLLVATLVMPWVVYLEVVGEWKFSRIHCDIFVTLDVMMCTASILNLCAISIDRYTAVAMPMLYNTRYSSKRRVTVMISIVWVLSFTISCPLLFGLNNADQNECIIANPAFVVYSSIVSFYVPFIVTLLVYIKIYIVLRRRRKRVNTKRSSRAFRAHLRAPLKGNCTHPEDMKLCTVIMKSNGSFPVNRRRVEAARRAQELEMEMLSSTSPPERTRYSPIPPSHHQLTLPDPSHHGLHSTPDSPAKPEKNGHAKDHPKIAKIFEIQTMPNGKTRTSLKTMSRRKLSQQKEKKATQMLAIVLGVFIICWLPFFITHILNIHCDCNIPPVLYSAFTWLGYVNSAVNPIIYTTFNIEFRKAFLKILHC
Sequence of 5-hydroxytryptamine receptor 2A (Homo sapiens) (P28223 whole entry, looked up): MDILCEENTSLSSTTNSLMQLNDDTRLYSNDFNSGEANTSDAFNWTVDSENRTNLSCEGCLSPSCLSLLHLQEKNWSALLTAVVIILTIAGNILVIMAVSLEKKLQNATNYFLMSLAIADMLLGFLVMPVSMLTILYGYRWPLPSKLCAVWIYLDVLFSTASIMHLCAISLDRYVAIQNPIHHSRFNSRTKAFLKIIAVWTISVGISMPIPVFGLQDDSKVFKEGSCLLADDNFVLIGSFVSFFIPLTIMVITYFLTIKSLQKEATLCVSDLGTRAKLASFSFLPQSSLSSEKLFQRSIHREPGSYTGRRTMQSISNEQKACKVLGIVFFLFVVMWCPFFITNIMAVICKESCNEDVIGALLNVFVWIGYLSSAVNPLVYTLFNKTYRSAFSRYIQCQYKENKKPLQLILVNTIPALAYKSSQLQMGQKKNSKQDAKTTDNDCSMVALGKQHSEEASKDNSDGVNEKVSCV
Sequence of Gonadotropin-releasing hormone receptor (Homo sapiens) (P30968 whole entry, looked up): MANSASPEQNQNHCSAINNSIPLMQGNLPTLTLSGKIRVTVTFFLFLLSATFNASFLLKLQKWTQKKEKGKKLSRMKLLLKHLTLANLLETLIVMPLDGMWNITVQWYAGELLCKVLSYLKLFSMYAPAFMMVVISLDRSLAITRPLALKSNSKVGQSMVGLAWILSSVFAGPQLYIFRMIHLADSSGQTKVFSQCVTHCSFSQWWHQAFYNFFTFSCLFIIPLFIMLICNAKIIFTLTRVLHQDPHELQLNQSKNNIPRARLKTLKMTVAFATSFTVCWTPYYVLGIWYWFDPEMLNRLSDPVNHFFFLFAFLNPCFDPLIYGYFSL
Sequence of Beta-2 adrenergic receptor (Homo sapiens) (P07550 whole entry, looked up): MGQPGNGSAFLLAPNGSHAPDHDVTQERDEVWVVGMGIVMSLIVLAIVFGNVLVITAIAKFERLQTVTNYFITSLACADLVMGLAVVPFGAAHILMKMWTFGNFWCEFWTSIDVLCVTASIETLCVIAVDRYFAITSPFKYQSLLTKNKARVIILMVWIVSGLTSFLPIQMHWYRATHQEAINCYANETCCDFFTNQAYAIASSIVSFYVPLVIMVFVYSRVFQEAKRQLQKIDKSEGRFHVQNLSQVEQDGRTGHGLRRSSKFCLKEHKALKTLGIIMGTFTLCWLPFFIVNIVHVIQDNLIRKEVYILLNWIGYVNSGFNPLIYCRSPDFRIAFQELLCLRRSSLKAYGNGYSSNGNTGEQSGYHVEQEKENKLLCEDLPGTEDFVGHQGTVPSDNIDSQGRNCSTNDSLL
Sequence of KiSS-1 receptor (Homo sapiens) (Q969F8 whole entry, looked up): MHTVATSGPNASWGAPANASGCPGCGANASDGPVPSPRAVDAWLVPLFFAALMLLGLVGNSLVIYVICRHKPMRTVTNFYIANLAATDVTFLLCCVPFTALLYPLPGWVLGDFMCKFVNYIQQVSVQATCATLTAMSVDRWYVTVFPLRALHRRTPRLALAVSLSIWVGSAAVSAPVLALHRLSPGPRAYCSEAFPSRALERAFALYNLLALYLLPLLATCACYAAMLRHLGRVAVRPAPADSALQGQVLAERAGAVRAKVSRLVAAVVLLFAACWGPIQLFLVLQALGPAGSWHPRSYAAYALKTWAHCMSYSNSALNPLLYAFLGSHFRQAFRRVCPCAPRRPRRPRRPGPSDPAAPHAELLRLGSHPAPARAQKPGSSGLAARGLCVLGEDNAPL

ClC(Cl)(Cl)Br
inactive: Potency [1] | Potency [2] | Potency [3] | Potency [4] | Potency [5] | Potency [6] | Potency [7] | Potency [8] | Potency [9] | Potency [10] | Potency [11] | Potency [12] | Potency [13] | Potency [14] | Potency [15] | activity change, negative = inhibition [16] 0.761% [at 18.9 µM] | Potency [17] | Potency [18] | Potency [19]

Nc1c(Cl)c(Cl)nc(C(=O)O)c1Cl
inactive: Potency [1] | Potency [2] | Potency [3] | Potency [4] | Potency [5] | Potency [6] | Potency [7] | Potency [8] | Potency [9] | Potency [10] | Potency [11] | Potency [12] | Potency [14] | Potency [20] | Potency [16] | Potency [17] | Potency [18] | Potency [19]

CC(C)(C1CCC(O)CC1)C1CCC(O)CC1 (stereo not given)
inactive: Potency [1] | Potency [2] | Potency [3] | Potency [4] | Potency [5] | Potency [6] | Potency [7] | Potency [8] | Potency [9] | Potency [10] | Potency [11] | Potency [12] | Potency [14] | Potency [20] | Potency [15] | Potency [16] | Potency [17] | Potency [18] | Potency [19]

C=CCN(CC=C)C(=O)C(Cl)Cl
inactive: Potency [1] | Potency [2] | Potency [3] | Potency [4] | Potency [5] | Potency [6] | Potency [7] | Potency [8] | Potency [9] | Potency [10] | Potency [11] | Potency [12] | Potency [14] | Potency [15] | Potency [16] | Potency [17] | Potency [19]

C=CCN1CC[C@]23CCCC[C@H]2[C@H]1Cc1ccc(O)cc13
inactive: Potency [1] | Potency [2] | Potency [3] | Potency [4] | Potency [5] | Potency [6] | Potency [7] | Potency [8] | Potency [9] | Potency [10] | Potency [11] | Potency [12] | Potency [20] | Potency [15] | Potency [16] | Potency [17] | Potency [18] | Potency [19]

C[C@H]1C(=O)O[C@@H]2CCN3CC=C(COC(=O)[C@](C)(O)[C@]1(C)O)[C@H]23
inactive: Potency [1] | Potency [2] | Potency [3] | Potency [4] | Potency [5] | Potency [6] | Potency [7] | Potency [8] | Potency [9] | Potency [10] | Potency [11] | Potency [12] | Potency [13] | Potency [15] | Potency [16] | Potency [17] | Potency [18] | Potency [19]

Cc1ccc(-c2nc3ccc(C)cn3c2CC(=O)N(C)C)cc1
inactive: Potency [1] | Potency [2] | Potency [3] | Potency [4] | Potency [5] | Potency [6] | Potency [7] | Potency [8] | Potency [9] | Potency [10] | Potency [11] | Potency [12] | Potency [13] | Potency [20] | Potency [16] | Potency [17] | Potency [18]

NCC(O)c1ccc(O)cc1 (stereo not given)
inactive: Potency [1] | Potency [2] | Potency [3] | Potency [4] | Potency [5] | Potency [6] | Potency [7] | Potency [8] | Potency [9] | Potency [10] | Potency [11] | Potency [12] | Potency [14] | Potency [20] | Potency [15] | Potency [16] | Potency [17] | Potency [18] | Potency [19]
